# ELG1 genotoxic: qHTS screen for small molecules that induce genotoxicity in human embryonic kidney (HEK293T) cells expressing luciferase-tagged ELG1 | HEK293T ELG1-luciferase reporter, luminescence, 16 h | Potency, µM (titrated, usually from 46 µM), for inactives: top-dose activity change, positive = activation, most hits filed as activators | hit rate 1.3% among 330,000; note: % of control where 0% means no effect; nearly all actives have a fitted effect of over 60% in size
#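 ELG1-luciferase HEK293T cells, 2,000/well; compound pinned in; 16 hr, 37 °C, 5% CO2; ONE-Glo, 30 min RT; luminescence on CCD imager.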
# FLuc modulator: qHTS profiling assay for firefly luciferase inhibitor/activator using purifed enzyme and Km concentrations of substrates (counterscreen for miR-21 project) | AID 588342, 2011 | Luciferin 4-monooxygenase (Photinus pyralis), P08659 | hit rate 6.9% among 360,000 | purified FLuc, Km substrates, luminescence inhibition | Potency, µM (doses to about 57.5 µM), for inactives: at the top dose activity change, negative = inhibition, most hits filed as inhibitors;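 note: plate controls were vehicle for no effect and reference inhibitor for full effect; nearly all actives have a fitted effect of over 55% in size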
# Target sequence (P08659 whole entry, looked up): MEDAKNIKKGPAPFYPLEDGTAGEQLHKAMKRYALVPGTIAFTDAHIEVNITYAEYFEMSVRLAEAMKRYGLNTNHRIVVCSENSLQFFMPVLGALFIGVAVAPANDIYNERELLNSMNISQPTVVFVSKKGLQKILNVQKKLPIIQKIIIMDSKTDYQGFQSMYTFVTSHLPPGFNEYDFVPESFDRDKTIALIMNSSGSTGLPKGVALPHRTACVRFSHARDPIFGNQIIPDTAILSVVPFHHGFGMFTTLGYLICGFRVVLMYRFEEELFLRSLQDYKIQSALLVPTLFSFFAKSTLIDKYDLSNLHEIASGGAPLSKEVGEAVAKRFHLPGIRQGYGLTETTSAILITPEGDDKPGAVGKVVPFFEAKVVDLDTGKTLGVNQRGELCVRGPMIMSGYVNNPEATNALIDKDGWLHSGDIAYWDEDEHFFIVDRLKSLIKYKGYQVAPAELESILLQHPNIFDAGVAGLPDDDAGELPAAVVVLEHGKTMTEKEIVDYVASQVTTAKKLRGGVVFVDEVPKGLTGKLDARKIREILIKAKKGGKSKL
#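 Purified P. pyralis luciferase (10nM final) with 10uM D-luciferin and 10uM ATP (Km levels) in 50mM Tris acetate pH 7.5, 10mM Mg acetate, 0.01% Tween-20, 0.05% BSA; qHTS 6-point titration, ~60 µM downward; luminescence read.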
# NPC1 promoter act: qHTS Assay for NPC1 Promoter Activators | AID 485313, 2010 | Potency, µM (doses to about 9.22 µM), for inactives: top-dose activation, hits mostly activators | Huh7 NPC1 promoter luciferase reporter, 24 h | hit rate 2.4% among 320,000; note: % of control where 0% means no effect; nearly all actives have a fitted effect of over 60% in size
#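 Stable NPC1-promoter luciferase Huh7 line; cpd (DMSO) 24 h, 37 °C, 5% CO2; Amplite luciferase reagent 10 min RT; luminescence readout. qHTS format.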
# Rab9 prom act: qHTS Assay for Rab9 Promoter Activators. AID 485297, 2010. Huh7 Rab9 promoter-luciferase reporter, luminescence, 24 h. Potency, µM (doses to about 9.22 µM), without a hit: at the highest dose activation, negative = inhibition, usual class: activators. hit rate 2.8% among 320,000; note: % of control where 0% means no effect; nearly all actives have a fitted effect of over 60% in size
#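 Huh7 reporter line, Rab9 promoter upstream of luciferase. Compound exposure 24 h at 37 °C in reduced-serum medium with 10% FBS. Read-out: luminescence.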
# ELG1 DNA repair: qHTS screen for small molecules that inhibit ELG1-dependent DNA repair in human embryonic kidney (HEK293T) cells expressing luciferase-tagged ELG1. AID 504467, 2011. Potency, µM (titrated, usually from 46.1 µM), inactives show at the highest dose activity change, negative = inhibition, actives largely listed as inhibitors. HEK293T ELG1-luciferase reporter, luminescence, 16 h; DNA damage induced by 5-fluorouridine. hit rate 2.3% among 330,000; note: % is set by controls: 0 for no effect and ±100 for the full control effect; nearly all actives have a fitted effect of over 55% in size
#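 5-Fluorouridine DNA damage + compound/DMSO, 2,000 cells/well, 16 h, 37 °C/5% CO2. ONE-Glo, 30 min RT, luminescence. Readout = decrease in reporter signal.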
# SMN2 splice up: qHTS Assay for Enhancers of SMN2 Splice Variant Expression | HEK293 SMN2-luciferase splicing reporter, luminescence, 30-36 h | Potency, µM (top dose mostly 46.1 µM), inactives show at the highest dose activity change, positive = activation, actives largely listed as activators | hit rate 2.8% among 210,000; note: % of control where 0% means no effect; nearly all actives have a fitted effect of over 55% in size
#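 HEK293 cells carry an SMN2 minigene-luciferase reporter in which exon 7 inclusion puts luciferase in frame. Cells were seeded at 2000 cells/well, attached for 10-12 hours, then exposed to compounds for 30-36 hours at 37C before ONE-Glo luminescence.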
# An asterisk follows results filed as active; ? = inconclusive; . = not tested or not shown; [ ] = dose if it differs, or a comment. Most compounds without a hit are left out; they make up all but 9.3% or so of the library. Calls come from the whole dose curve; as a rule, active = well fitted curve in the direction sought with a large enough effect; inconclusive = small, poorly fitted or top-dose-only effect, or another doubt; inactive = no such curve, though single readings can be large; an effect the other way counts as inactive or inconclusive. Potency is the fitted concentration of half-maximal effect.
SMILES,ELG1 genotoxic,FLuc modulator,NPC1 promoter act,Rab9 prom act,ELG1 DNA repair,SMN2 splice up
C/C(=N/NC(=O)C(=O)N/N=C(/C)c1ccccc1)c1ccccc1,8.2%,?,1.5%,0.3%,-12.1%,17.3%
CC[C@@]1(C(=O)OC)N[C@H](CN(C)S(=O)(=O)c2ccc(C(C)(C)C)cc2)[C@@H]2C(=O)N(Cc3ccccc3)C(=O)[C@@H]21,-0.7%,.,.,.,15.0%,.
CC(=O)Nc1ccc(N2CCCC(C)C2)c([N+](=O)[O-])c1 (stereo unspecified),2.9%,-11.7%,-8.0%,-7.6%,-0.9%,1.5%
Cc1ccc(S(=O)(=O)/N=C2/C=C(Sc3ncn[nH]3)C(=O)c3ccccc32)cc1,-2.2%,?,-3.1%,2.9%,16.4µM*,-6.9%[1.84 µM]
O=c1/c(=C\c2cccn2-c2ccccc2)sc2nc3ccccc3n12,4.61µM*,?,?,2.51µM*,?,.
Cc1cc(OCC(=O)Nc2ccc(S(=O)(=O)N3CCN(C)CC3)cc2)ccc1Br,0.2%,1.6%,-1.1%,8.9%,0.8%,.
COc1cc(C2Nc3ccccc3-c3cc(C)nn32)ccc1O (stereo unspecified),.,0.1%,.,.,.,20.0%
NS(=O)(=O)c1ccc(N/C=C\C(=O)c2ccc3ccccc3c2)cc1,3.7%,2.5%,7.3%,3.5%,10.1%,0.6%
CCCCn1c2c(c(=N)c3c1CCC3)CCC2,-15.2%,-8.0%,-24.9%,-31.9%,1.64µM*,-43.2%
Brc1ccc2[nH]c3c(N4CCc5ccccc5C4)ncnc3c2c1,?,-18.0%,-0.4%,-11.2%,?,-25.5%
COc1cc(NC(=S)NC(=O)c2ccccc2F)ccc1NC(=O)c1cccs1,10.8%,-12.2%,3.4%,2.2%,11.4%,-10.5%
NC(=O)CSc1ncnc2c1oc1ccccc12,15.3%,-0.8%,3.5%,-2.3%,14.2%,-29.3%
Cc1cccc(N2C(S)=C(C#N)C(=O)NC23CCCCC3)c1,1.9%,?,0.9%,-11.2%,?,-7.7%
COc1ccc(C(C(=O)NC2CCCC2)N(C(=O)c2snc(-c3ccc(F)cc3)c2N)c2ccccc2)cc1 (stereo unspecified),2.6%,-0.4%,-2.5%,-3.2%,21.1%,5.0%
COc1ccc(NC(=O)CSc2nnc(-c3cccc(O)c3)o2)cc1,4.1%,2.5%,1.5%,-3.5%,?,.
CSc1nc(Sc2cccc(Cl)c2)c2ccccc2n1,0.4%,-7.4%,0.7%,-2.8%,-12.4%,-23.5%
CCn1c(=O)c(CCC(=O)NCCN2CCOCC2)c(C)c2c(C)nn(-c3ccccc3)c21,-5.7%,-2.5%,-0.5%,-8.1%,-20.4%,.
O=C(CSc1nc2ccccc2o1)c1ccc2c(c1)OCCO2,?,8.49µM*,28.0%,?,?,-1.1%
COc1ccc(C2=Nn3c(nnc3-c3cc(C)[nH]n3)SC2)cc1,20.6µM*,-1.3%,-8.4%,-2.2%,?,.
N#Cc1cnn2c(C(F)(F)F)cc(-c3ccccc3)nc12,13.7%,9.5%,-8.2%,0.1%,1.2%,.
COc1ccc(-c2csc(N(CC3CCCO3)C(=O)c3ccccc3)n2)cc1 (stereo unspecified),-13.1%,-0.8%,-5.6%,-2.7%,8.2µM*,-9.7%
COCCCn1nnnc1SCC(=O)Nc1ccc2c(c1)OCCO2,3.2%,-9.4%,-0.8%,-1.3%,21.3%,.
O=C(Nc1ccc(N2CCCC2)cc1)c1cc(Cl)ccc1Cl,9.1%,-3.5%,-17.6%,1.5%,-0.7%,.
CCOC(=O)C1CCN(c2cc3c(cc2NC(=O)c2ccc(OC)c(OC)c2)n(C)c(=O)n3C)CC1,-3.5%[9.26 µM],-4.7%,-8.0%,-0.2%,1.64µM*,2.5%
CC1CCCN(C(=S)Nc2ccc(Nc3ccccc3)cc2)C1 (stereo unspecified),6.6%,?,28.1%,3.55µM*,?,.
SMILES,ELG1 genotoxic,FLuc modulator,NPC1 promoter act,Rab9 prom act,ELG1 DNA repair,SMN2 splice up
CC(C)N(c1ccccc1)c1ccc(NC(=S)NCCN(C)C)cc1,-9.4%,1.8%,-2.9%,-7.0%,?,7.8%
CN(C)c1ccc(/C=C/C(=O)c2ccccc2)cc1[N+](=O)[O-],-0.1%,1.2µM*,3.55µM*,2.51µM*,?,-108.2%
Oc1ccc(CCC2CCCCN2Cc2nc(C3CC3)no2)cc1 (stereo unspecified),-3.9%,-3.6%,-4.1%,-0.5%,-12.6%,.
COc1ccccc1NC(=O)C1=C(C)Nc2nc(-c3cccs3)nn2C1c1cccnc1 (stereo unspecified),-8.8%,-0.2%,-0.2%,7.5%,18.4µM*,-1.5%
NC(=O)c1ccsc1NC(=O)c1cc(=O)c2ccccc2o1,?,2.69µM*,?,1.78µM*,?,10µM*
O=C(Oc1ccccc1Cl)c1ccc2c(=O)n3c(nc2c1)CCC3,?,16.9µM*,-4.6%,0.3%,11.5%,.
O=C(/C=C/c1cccc([N+](=O)[O-])c1)Nc1cccc(NC(=O)c2cccs2)c1,-10.3%,?,-1.3%,8.4%,18.4µM*,10.4%
CN(C)/C=C1/N=C(c2ccccc2)OC1=O,12.4%,-2.7%,2.1%,0.0%,?,-28.2%
COc1ccc2cc(/C(C)=N/NC(=O)C3CC3)ccc2c1,18.3µM*,2.39µM*,2.51µM*,2.82µM*,?,15.8µM*
O=C(/C=C/c1ccccc1)Nc1cccnc1,?,6.75µM*,2.24µM*,2.24µM*,?,.
COc1cccc(CNC(=O)c2cccc(NC(=O)c3nsc4ccccc34)c2)c1,.,6.75µM*,.,.,.,.
O=C1CC2(CCN(C(=O)c3c(F)cccc3Cl)CC2)Oc2ccccc21,-3.3%,-1.7%,0.5%,-1.1%,-4.3%,.
CCC(=O)N1N=C(c2cccc(NS(C)(=O)=O)c2)CC1c1cccs1 (stereo unspecified),0.7%,-3.9%,-0.7%,-3.1%,23.1µM*,8.3%
Cc1ccccc1C(=O)N/N=C/c1ccncc1,6.9%,?,12.8%,10.7%,7.6%,-0.9%
CC(=O)Nc1cccc(C(=O)N/N=C/c2cccc(C)n2)c1,4.2%,?,0.2%,0.4%,17.2%,.
CCOC(=O)N1CCC(=NNC(=O)COc2ccc(C#N)cc2)CC1,1.0%,0.6%,-1.5%,1.1%,20.9%,.
C[N+]1=C(/C=C/Nc2ccccc2Cl)C(C)(C)c2ccccc21,-2.9%,?,1.2%,-0.8%,-2.8%,-5.9%[1.84 µM]
CCCc1ccc2oc(C(=O)NCCc3nc(C(=O)OCC)cs3)c(C)c2c1,13.8%,13.5µM*,3.98µM*,2µM*,?,.
CCOC(=O)N1CCC(N(CCN(C)C)C(=S)Nc2ccccc2Cl)CC1,3.7%,-0.9%,-2.7%,-6.6%,?,-10.2%
COc1ccc(CCNc2nc(C)nc3c2oc2ccccc23)cc1OC,-11.7%,-5.6%,-0.1%,-5.2%,10.3µM*,-55.5%
